“And” between values parts separate entries of the source, which are not always exact repeats. Equal entries are not always repeated. Records with an inconclusive call do not appear. The source made the active and inactive calls. Unless noted, the call rests on the fitted dose curve; in most records, active means well fitted curve in the direction sought with a large enough effect; inconclusive means small, poorly fitted or top-dose-only effect, or another doubt; inactive means no such curve, though single readings can be large; an effect the other way counts as inactive or inconclusive.
Key:
[1] = Cell Viability - Hek293 (AID 427;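 active means compounds whose dose-response curve shows a full or clear partial loss of cell viability, called from curve shape rather than a numeric limit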;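 further: potency means the concentration at half of the fitted maximal effect; cells exposed to compound for 40 hours at 37 °C before reading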); conditions: qHTS
Summary of the method: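 qHTS, human embryonic kidney (adenovirus-transformed) cells; 40 hr cpd, 37 °C; CellTiter-Glo ATP luminescence. Norm: DMSO = 0, 100 uM tamoxifen = 100% inhibition. Hill-fit AC50.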

[2] = Cell Viability - N2a (AID 540); conditions: N2a mouse neuroblastoma cell viability; activity change, negative = cytotoxicity: at 92.2 µM (top of the series);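 further: plate controls were DMSO alone for no effect and tamoxifen control for full effect; nearly all actives have a fitted effect of over 45% in size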
Summary of the method: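 CellTiter-Glo ATP luminescence, read 20 min after reagent at room temperature, reported viability following 40 h compound treatment at 37 °C. N2a mouse neuroblastoma cells seeded 1500/well; Hill equation gave AC50.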

[3] = Cellular Toxicity (caspase-3) SHSY5Y (AID 657); conditions: SH-SY5Y caspase-3 activation, DMSO zero, 10 µM staurosporine = 100%; series mostly up to 91.7 µM;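 further: cells exposed to compound for 16 hours at 37 °C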
Summary of the method: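 Luminescent caspase-3/7 readout (aminoluciferin release) in SH-SY5Y cells after 16 h compound exposure in complete medium. Activity scaled between DMSO basal and 10 uM staurosporine as 100%; concentration-response fitted to Hill equation for AC50.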

[4] = Cellular Toxicity (caspase-3) Mesangial (AID 660); conditions: mesangial cells, normalized: DMSO 0%, 100 µM tamoxifen 100%; series mostly up to 91.7 µM;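 further: combined caspase 3 and 7 activity read by Caspase-Glo luminescence; cells exposed to compound for 16 h before the caspase read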
Summary of the method: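 Caspase 3/7 activation measured by Caspase-Glo 3/7 luminescence (20 min, room temperature) following 16 h exposure of mesangial cells (1000/well); AC50 from Hill-equation fit, normalized to DMSO and 100 uM tamoxifen.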

[5] = Cellular Toxicity (caspase-3) NIH 3T3 (AID 666); conditions: NIH 3T3 caspase-3 activation, apoptosis/toxicity; series mostly up to 92.2 µM;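 further: caspase signal read after 16 h compound exposure; 0% = DMSO basal and 100% = 100 µM tamoxifen stimulation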
Summary of the method: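 Caspase-Glo 3/7 luminescence reported caspase activation in 1000 NIH 3T3 cells/well after 16 h compound exposure at 37 C. DMSO set basal and 100 uM tamoxifen set 100% stimulation; concentration-response modeled with the Hill equation for AC50.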

[6] = Cell Viability - LYMP2-001 (AID 921); conditions: LYMP2-001 lymphoblastoid cell viability; series mostly up to 92.2 µM;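 further: cells exposed to compound for 24 h at 37 °C; 0% = DMSO only and full inhibition = tetraoctylammonium bromide control wells; nearly all actives have a fitted effect of over 70% in size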
Summary of the method: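 CellTiter-Glo luminescence (intracellular ATP) after 24 hr compound exposure at 37 C, 2500 lymphoblastoid cells/well in complete medium. AC50 fitted with standard Hill equation; tetraoctylammonium bromide positive control.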

[7] = MultiTox-Fluor Cytotoxicity Assay - LYMP1-002 - Dead Cells (AID 960); conditions: LYMP1-002 lymphoblastoid cells, dead-cell protease fluorescence; series mostly up to 46.1 µM;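 further: 0% = DMSO and 100% = tetraoctylammonium bromide; nearly all actives have a fitted effect of over 60% in size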
Summary of the method: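 Dead-cell fluorescence (Ex/Em 485/520) after 16 h compound exposure at 37 C of LYMP1-002 lymphoblastoid cells in complete medium; AC50 by Hill equation, with data scaled between DMSO and 15 uM tetraoctylammonium bromide.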

[8] = Cell Viability - LYMP2-006 (AID 978); conditions: LYMP2-006 lymphoblastoid cell viability, qHTS; series mostly up to 92.2 µM;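 further: cells exposed to compound for 24 hours; on the % scale 0 is the no-effect control and ±100 the full control effect; nearly all actives have a fitted effect of over 60% in size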
Summary of the method: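 qHTS, 1536-well; 2500 cells/well, 5 hr 37 C; cpd 24 hr 37 C; CellTiter-Glo 30 min RT; luminescence. Tetraoctylammonium bromide pos. ctrl. AC50 via Hill eqn.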

[9] = biological target: Vitamin D3 receptor (Homo sapiens) (UniProt P11473); assay: qHTS assay for small molecule antagonists of vitamin D receptor signaling (AID 588541; calls by dose curve;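 further: receptor activated by calcitriol during compound treatment; on the % scale 0 is the no-effect control and ±100 the full control effect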); conditions: HEK293T VDR-UAS-bla, beta-lactamase ratio, antagonist mode; series mostly up to 76.7 µM
Summary of the method: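 Antagonist-mode beta-lactamase reporter assay: HEK293T VDR-UAS-bla cells were exposed to titrated compound alongside 1-alpha,25-dihydroxyvitamin D3 at 3 nM final for 16 h. Values were normalized to the 50 nM agonist control and DMSO basal, with IC50 and efficacy from Hill equation fits.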

[10] = biological target: Thyroid hormone receptor beta (Homo sapiens) (UniProt P10828); assay: qHTS assay for small molecule antagonists of thyroid hormone receptor beta signaling (AID 588547; active means well fitted inhibition curve with a large enough effect in the signal ratio, with a control signal flat, not every such curve was filed as active; the % refers to the signal ratio;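 further: cells stimulated with 0.4 nM T3 agonist during compound exposure; on the % scale 0 is the no-effect control and ±100 the full control effect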); conditions: TR-UAS-bla HEK293, beta-lactamase ratio, antagonist mode, 18 h
Summary of the method: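 Inhibition of T3-driven (0.4nM final) beta-lactamase reporter activity was measured over 0.59 nM to 92 uM compound after 18 h at 37 C. The cells were GripTite HEK293 TR-UAS-bla in charcoal/dextran-stripped serum, with CCF4 ratio read-out and IC50 from Hill fits.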

[11] = qHTS assay for small molecule disruptors of the mitochondrial membrane potential - 1 hr assay (AID 651754; calls by dose curve; further: on the % scale 0 is the no-effect control and ±100 the full control effect; nearly all actives have a fitted effect of over 35% in size); conditions: series mostly up to 92.2 µM
Summary of the method: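 Mitochondrial potential in living HepG2 cells after 1 hr compound treatment at 37C was read with Mito-MPS dye added for a further 30 min. Red aggregate and green monomer fluorescence were measured; loss of potential leaves dye as cytoplasmic monomers.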

[12] = qHTS assay for small molecule disruptors of the mitochondrial membrane potential - 5 hr assay (AID 651755; calls by dose curve; further: on the % scale 0 is the no-effect control and ±100 the full control effect; nearly all actives have a fitted effect of over 40% in size); conditions: JC-1-type ratio dye; series mostly up to 92.2 µM
Summary of the method: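 Membrane-potential dye readout: red aggregate (540 ex/590 em) versus green monomer (490 ex/535 em) fluorescence after 30 min dye loading, following 5 hr compound exposure at 37C of overnight-plated HepG2 cells.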

[13] = biological target: Nuclear receptor ROR-gamma (Homo sapiens) (UniProt P51449); assay: qHTS assay for small molecule antagonists of the retinoid-related orphan receptor gamma (ROR-gamma) signaling pathway (AID 651802); conditions: ROR-gamma antagonist cell reporter assay; series mostly up to 92.2 µM;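 further: CHO cells with doxycycline-induced ROR-gamma expression; luciferase reporter luminescence driven by ROR response element; on the % scale 0 is the no-effect control and ±100 the full control effect; nearly all actives have a fitted effect of over 60% in size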
Summary of the method: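 Luminescence (One-Glo, 30 min RT) measured 16 h after compound addition and doxycycline induction at 37C. Reporter: RORE-luciferase under TET-inducible ROR-gamma in CHO cells.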

[14] = qHTS assay for cell viability of HEK293 cells (AID 743288); conditions: ATP luminescence (CellTiter-Glo), 18 h, stronger effect = lower value; further: on the % scale 0 is the no-effect control and ±100 the full control effect; nearly all actives have a fitted effect of over 50% in size
Summary of the method: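 ATP luminescence (CellTiter-Glo) reports metabolically competent cell number after parental HEK293 cells, 2,000/well, were treated with DMSO-dissolved compounds for 18 h at 37 C; reagent incubation 30 min, room temperature.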

[15] = Cellular Toxicity (caspase-3) H-4-II-E (AID 663); conditions: H-4-II-E rat hepatoma; Potency: caspase-3 activation; series mostly up to 92.2 µM;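 further: cells exposed to compound for 16 hr before readout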
Summary of the method: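 Caspase 3/7 activation measured by luminescent aminoluciferin substrate cleavage after 16 hr compound treatment of H-4-II-E cells in complete medium. Increase normalized between DMSO (basal) and 100 uM tamoxifen (100%); Hill-equation AC50 from concentration-response.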

[16] = Cell Viability - LYMP2-009 (AID 968); conditions: LYMP2-009 lymphoblastoid cell viability; series mostly up to 92.2 µM;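 further: cells exposed to compound for 24 h at 37 °C; 0% = DMSO alone and the full-kill end = tetraoctylammonium bromide at 92 µM; nearly all actives have a fitted effect of over 55% in size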
[17] = qHTS assay for small molecule agonists of retinoid X receptor alpha signaling (AID 588544; calls by dose curve;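 on activation: 0% = DMSO basal wells and 100% = reference agonist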); conditions: HEK293T RXRa-UAS-bla, beta-lactamase reporter, 18 h; 530 nm emission
[18] = biological target: Retinoic acid receptor RXR-alpha (Homo sapiens) (UniProt P19793); assay: as above; conditions: HEK293T RXRa-UAS-bla, beta-lactamase reporter, 18 h; series mostly up to 76.7 µM
[19] = qHTS assay for small molecule agonists of the antioxidant response element (ARE) signaling pathway measured by Nrf2-dependant transcriptional activity - cell viability counter screen (AID 720653; active means well fitted curve in the direction sought with a large enough effect in the repeat runs; an effect the other way counts as inactive or inconclusive; further: on the % scale 0 is the no-effect control and ±100 the full control effect); conditions: ARE-bla HepG2 viability, CellTiter-Glo ATP luminescence, 16 h; stronger effect = lower value
Summary of the method: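 Cytotoxicity counter screen: intracellular ATP quantified by CellTiter-Glo luminescence in the same ARE-bla HepG2 plates, after 16 h compound exposure and a 2 h beta-lactamase substrate step.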

[20] = Cell Viability - SH-SY5Y (AID 544); conditions: SH-SY5Y neuroblastoma cell viability; viability change, negative = cytotoxic: at 92.2 µM (top of the series);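 further: cells exposed to compound for 40 hours; nearly all actives have a fitted effect of over 55% in size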; further: potency means the concentration at half of the fitted maximal effect
Summary of the method: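 Cytotoxicity measured via ATP-dependent luciferase luminescence (CellTiter-Glo) following 40 h, 37 °C exposure of 1500 SH-SY5Y cells per well. Concentration-response data were fitted with the standard Hill equation to give AC50.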

Thyroid hormone receptor beta (Homo sapiens), sequence (P10828 whole entry, looked up): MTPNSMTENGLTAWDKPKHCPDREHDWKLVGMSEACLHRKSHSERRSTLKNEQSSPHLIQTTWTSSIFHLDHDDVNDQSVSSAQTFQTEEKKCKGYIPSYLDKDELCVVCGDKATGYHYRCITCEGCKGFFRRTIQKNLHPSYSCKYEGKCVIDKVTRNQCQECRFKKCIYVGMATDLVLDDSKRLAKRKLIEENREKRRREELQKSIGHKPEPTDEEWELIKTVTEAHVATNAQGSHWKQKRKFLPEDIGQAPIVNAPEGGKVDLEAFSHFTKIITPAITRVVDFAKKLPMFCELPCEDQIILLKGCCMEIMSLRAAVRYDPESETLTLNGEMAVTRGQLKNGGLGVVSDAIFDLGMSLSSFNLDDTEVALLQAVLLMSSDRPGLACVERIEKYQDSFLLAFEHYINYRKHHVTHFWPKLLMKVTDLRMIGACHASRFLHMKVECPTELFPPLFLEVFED
Retinoic acid receptor RXR-alpha (Homo sapiens), sequence (P19793 whole entry, looked up): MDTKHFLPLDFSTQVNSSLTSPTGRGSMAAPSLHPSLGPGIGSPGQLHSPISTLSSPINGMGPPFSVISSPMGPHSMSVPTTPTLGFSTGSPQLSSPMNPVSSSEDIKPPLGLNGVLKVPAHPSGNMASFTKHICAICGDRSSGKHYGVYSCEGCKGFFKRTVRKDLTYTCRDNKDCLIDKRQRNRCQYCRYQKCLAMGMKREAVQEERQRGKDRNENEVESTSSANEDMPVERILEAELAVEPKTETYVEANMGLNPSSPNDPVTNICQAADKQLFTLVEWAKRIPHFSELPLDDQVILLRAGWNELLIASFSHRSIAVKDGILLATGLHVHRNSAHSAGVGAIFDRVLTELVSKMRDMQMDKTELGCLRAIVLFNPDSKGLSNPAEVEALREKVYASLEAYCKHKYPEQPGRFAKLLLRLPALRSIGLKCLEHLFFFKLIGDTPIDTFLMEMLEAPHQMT
Nuclear receptor ROR-gamma (Homo sapiens), sequence (P51449 whole entry, looked up): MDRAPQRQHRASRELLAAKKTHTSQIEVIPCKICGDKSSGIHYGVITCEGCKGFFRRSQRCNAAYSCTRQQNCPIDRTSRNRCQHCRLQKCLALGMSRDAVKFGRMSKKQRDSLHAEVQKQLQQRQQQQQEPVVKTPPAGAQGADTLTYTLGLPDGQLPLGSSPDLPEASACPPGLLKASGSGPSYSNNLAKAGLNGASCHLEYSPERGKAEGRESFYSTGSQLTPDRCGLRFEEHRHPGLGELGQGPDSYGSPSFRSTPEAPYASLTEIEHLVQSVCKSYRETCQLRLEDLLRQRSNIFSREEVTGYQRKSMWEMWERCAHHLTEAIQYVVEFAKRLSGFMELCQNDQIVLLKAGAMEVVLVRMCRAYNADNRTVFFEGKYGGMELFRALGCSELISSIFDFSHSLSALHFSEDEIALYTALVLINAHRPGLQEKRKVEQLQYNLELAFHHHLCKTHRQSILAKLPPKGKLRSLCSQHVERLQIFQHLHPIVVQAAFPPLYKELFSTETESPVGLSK
Vitamin D3 receptor (Homo sapiens), sequence (P11473 whole entry, looked up): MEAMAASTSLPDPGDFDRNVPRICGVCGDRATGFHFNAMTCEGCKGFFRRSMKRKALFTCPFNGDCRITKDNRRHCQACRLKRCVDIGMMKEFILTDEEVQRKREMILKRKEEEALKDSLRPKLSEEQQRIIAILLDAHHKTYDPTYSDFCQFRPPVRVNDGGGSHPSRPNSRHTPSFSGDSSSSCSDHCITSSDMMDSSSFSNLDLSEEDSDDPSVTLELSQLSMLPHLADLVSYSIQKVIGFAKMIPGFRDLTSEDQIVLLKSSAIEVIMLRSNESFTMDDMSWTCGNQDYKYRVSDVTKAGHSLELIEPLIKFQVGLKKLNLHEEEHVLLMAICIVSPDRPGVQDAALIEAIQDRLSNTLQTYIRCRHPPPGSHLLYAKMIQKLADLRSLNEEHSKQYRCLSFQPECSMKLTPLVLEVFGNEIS

CC(C)(COCC1CO1)COCC1CO1 (stereo not drawn)
inactive: Potency [1] > 92 µM | Potency [2] | outcome [3] | outcome [4] | Potency [5] | Potency [6] | Potency [7] | Potency [8] | outcome [9] | activity change % (negative = inhibition) [10] -13.4% | Potency [11] | Potency [12] | Potency [13] | max response [14] -5.18%

c1ccc(N=NNc2ccccc2)cc1
inactive: Potency [1] > 92 µM | Potency [2] | outcome [3] | outcome [4] | Potency [15] | Potency [5] | Potency [6] | Potency [7] | Potency [16] | Potency [8] | outcome [9] | outcome [18] | activity change % (negative = inhibition) [10] 0.0148% | Potency [13] | max response [19] -24.2% and -20.9% | max response [14] 5.57% and -4.44%
7.75%: max response [17]

C(CCOCC1CO1)COCC1CO1 (stereo not drawn)
inactive: Potency [1] > 92 µM | Potency [2] | outcome [3] | outcome [4] | Potency [15] | Potency [5] | Potency [7] | Potency [16] | Potency [8] | outcome [9] | outcome [18] | activity change % (negative = inhibition) [10] 16.3% | Potency [11] | Potency [12] | Potency [13] | max response [19] 15.2% | max response [14] -15.1%
-1.76%: max response [17]
active: Potency [20] 31.6 µM

CCCC[N+](=O)[O-]
inactive: Potency [1] > 92 µM | Potency [2] | Potency [20] | outcome [3] | outcome [4] | Potency [15] | Potency [5] | Potency [6] | Potency [7] | Potency [16] | Potency [8] | outcome [9] | outcome [18] | activity change % (negative = inhibition) [10] 2.77% | Potency [11] | Potency [12] | max response [19] -1.65%
-5.28%: max response [17]

Reference: PubChem BioAssay (NCATS)
